Hck Nef HTS – inhibitors of human Hck kinase activated by Nef | P08631 | Recombinant Hck-YEEI plus Nef, Z-Lyte FRET kinase assay | inhibition, % at 20 µM | actives 0.68% (n = 220,000);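 active = Hck-Nef kinase inhibition above about 50%, limit read from the data; inactive = inhibition below that limit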;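 also: 0% = DMSO with Hck plus Nef and 100% = Hck alone without Nef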
14-3-3 Bad PPI – disrupts binding of bovine 14-3-3 zeta to phospho-Bad peptide. P63103. TR-FRET 14-3-3zeta/Dy647-pBad peptide displacement, 1 h. inhibition, % at 21.7 µM. actives 0.71% (n = 220,000);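 active = inhibition above about 70%, limit read from the data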;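 also: 0% = full 14-3-3 plus peptide FRET controls and 100% = background without 14-3-3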
Target sequence (P63103 whole entry, looked up): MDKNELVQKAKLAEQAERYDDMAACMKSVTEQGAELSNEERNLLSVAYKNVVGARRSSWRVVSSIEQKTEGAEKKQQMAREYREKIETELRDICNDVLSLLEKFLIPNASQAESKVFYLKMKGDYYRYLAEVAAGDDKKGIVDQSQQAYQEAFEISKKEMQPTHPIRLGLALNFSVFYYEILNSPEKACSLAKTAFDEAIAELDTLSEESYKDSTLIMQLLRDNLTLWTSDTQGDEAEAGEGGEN
Mcl1 Noxa PPI – disrupts binding of human Mcl-1 to Noxa peptide; Q07820; TR-FRET Mcl-1/Noxa peptide binding, 2 h; inhibition, % at 21.7 µM; actives 1.5% (n = 220,000); AID 1022;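 active = compounds that cut the protein-peptide binding signal by more than 50% relative to plate controls in a single-dose test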;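 also: His-tagged Mcl-1 with rhodamine Noxa BH3 peptide and terbium anti-His antibody; 0% = Mcl-1 plus Noxa peptide wells and 100% = peptide-only wells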
Target sequence (Q07820 whole entry, looked up): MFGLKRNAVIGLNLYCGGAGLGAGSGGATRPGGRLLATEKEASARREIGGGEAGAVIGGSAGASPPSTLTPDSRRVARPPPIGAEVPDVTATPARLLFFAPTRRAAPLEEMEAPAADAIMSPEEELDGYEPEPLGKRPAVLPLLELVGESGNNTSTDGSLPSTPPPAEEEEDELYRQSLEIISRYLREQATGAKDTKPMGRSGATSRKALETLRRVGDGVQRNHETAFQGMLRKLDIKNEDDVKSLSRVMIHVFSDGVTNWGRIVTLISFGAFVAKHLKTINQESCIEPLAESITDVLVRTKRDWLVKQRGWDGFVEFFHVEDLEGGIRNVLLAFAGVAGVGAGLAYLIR
Mcl1-Bid inh – Mcl-1/Bid interaction inhibition; inhibition, % at 21.7 µM; Q07820; actives 0.97% (n = 220,000); TR-FRET Mcl-1/Bid-Dy647 peptide binding, 1536-well;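 active = compounds that cut the binding signal by more than half at the single screening dose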;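 also: His-tagged Mcl-1 with europium anti-His antibody binding Bid BH3 peptide; 0% = Mcl-1 plus peptide wells and 100% = peptide-only wells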
Pf gamet viab – P. falciparum stage V gametocyte viability inhibition. inhibition, % at 10.9 µM. P. falciparum stage V gametocytes, ATP luminescence, 24 h. actives 0.065% (n = 150,000);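 active = inhibition above the mean plus 3 SD of compounds within the control limits, set per campaign, cut at about 38% in these data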;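 also: 0% = DMSO wells and 100% = medium only without gametocytes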
Bim-Mcl-1 – human Bim-Mcl-1 interaction inhibition; Q07820; Bead-based flow cytometry, Bim peptide-Mcl-1 binding; inhibition, % at 10 µM; actives 0.1% (n = 190,000); AID 1009; in the data active = inhibition above about 40%;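 also: 0% = no compound tracer wells and 100% = peptide blocker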
Starred values were filed as active, the others as inactive; . = no result shown. Compounds with a hit are over-represented: about 2.9% of the library has one in this group of screens.

SMILES | Hck Nef HTS | 14-3-3 Bad PPI | Mcl1 Noxa PPI | Mcl1-Bid inh | Pf gamet viab | Bim-Mcl-1
O=C1c2cccnc2C(Nc2ccccc2)N1Cc1ccco1 (centres undefined) | 1.3 | 32.9 | 60.2* | 60.0* | . | -3.0
O=C(NNc1c2ccccc2nc2ccccc12)c1ccccc1O | 57.6* | 2.9 | 63.6* | 22.9 | -7.0 | -18.0
O=C(COc1ccccc1)N/N=C/c1ccc([N+](=O)[O-])o1 | -1.1 | 10.0 | 4.3 | -22.2 | 17.3 | -3.0
O=C(NC(=S)Nc1nc2c(s1)CSc1ccccc1-2)c1ccccc1 | 1.5 | 7.4 | 72.7* | -18.0 | 11.8 | -1.0
CCn1c2ccccc2c2cc(/C=N/NC(=O)c3cc(O)cc(O)c3)ccc21 | 36.1 | 7.1 | 63.5* | -13.2 | -11.6 | -2.0
Cn1nnnc1SCC(=O)Nc1ccc(Cl)cc1Cl | 0.4 | . | . | . | . | .
O=C(/C=C1\NC2(CCCC2)Cc2ccccc21)C(=O)N/N=C/c1ccc(O)c(O)c1 | 2.4 | 5.2 | 89.4* | -58.0 | -2.6 | 0.0
CCCC(=O)Nc1ccc(S(=O)(=O)Nc2nccs2)cc1 | . | . | . | . | 20.6 | .
O=C(/C=C/c1ccc2c(c1)OCO2)Nc1ccc(Cl)cn1 | 11.3 | 26.9 | 17.4 | 63.2* | 12.0 | -2.0
CS(=O)(=O)N(CCc1ccccc1)CC(=O)NCC1CCCO1 (centres undefined) | 1.1 | -3.0 | 20.3 | -27.7 | . | 1.0
CC(=O)c1cccc(NC(=O)COc2nsnc2N2CCOCC2)c1 | 5.1 | -5.8 | 7.7 | -12.0 | 17.0 | -3.0
CCN(CC)C(=O)CSc1nc2ccccc2c(=O)n1-c1cccc(OC)c1 | 0.4 | -18.7 | 11.4 | 2.1 | . | -2.0
COC(=O)c1c(NC(=S)Nc2ccc(C(=O)N3CCOCC3)cc2)sc2c1CCC2 | 12.2 | -12.8 | 4.6 | -40.3 | . | -2.0
Cn1cc(/C=C2\SC(=O)NC2=S)c2ccccc21 | -12.2 | -6.9 | 34.8 | -35.5 | -2.4 | 0.0
O=C(Cc1ccccc1)N1CCCC1c1ccccc1 (centres undefined) | -2.9 | -4.6 | 5.0 | -2.4 | -15.0 | 0.0
CN(c1ccccc1)S(=O)(=O)c1cccc(Cl)c1Cl | 27.5 | -3.8 | -20.3 | -11.1 | -2.5 | .
N#C/C(=C\c1ccc(O)c([N+](=O)[O-])c1)c1nc2ccccc2s1 | 43.2 | 41.0 | 66.2* | 16.3 | 6.6 | 1.0
COc1ccc(C)cc1-n1nnnc1SCC(=O)NC(=O)NCc1ccco1 | 3.1 | 2.5 | 62.3* | 42.2 | 4.6 | -2.0
c1ccc(-c2nnc3sc(-c4ccncc4)nn23)cc1 | 6.3 | 12.5 | . | -14.3 | 52.0* | 2.0
CCOC(=O)c1c(-c2ccccc2)csc1NC(=O)C1CCCO1 (centres undefined) | -0.2 | 17.6 | 5.9 | -11.1 | . | -13.0
CN1CCN(c2ncnc3c2[nH]c2ccc(F)cc23)CC1 | -8.8 | 1.2 | 37.0 | -9.9 | . | -5.0
Brc1ccc2[nH]c3c(c2c1)CCC3 | 4.4 | -2.6 | -5.7 | -5.6 | -12.3 | .
CN(C)c1ccc(C(CNS(=O)(=O)c2ccc(F)c(F)c2)c2c[nH]c3ccccc23)cc1 (centres undefined) | 5.3 | -12.8 | 21.3 | -56.1 | -14.1 | -5.0
COc1ccccc1C(CC(=O)Nc1ccc(C)c(C)c1)c1ccc(OC(C)C)cc1 (centres undefined) | -0.4 | 3.8 | 55.2* | -11.2 | -2.4 | -2.0
Cc1ccccc1-n1c(=O)cc(N2CC(C)OC(C)C2)[nH]c1=O (centres undefined) | 1.9 | -0.7 | -7.4 | -89.0 | . | -1.0
SMILES | Hck Nef HTS | 14-3-3 Bad PPI | Mcl1 Noxa PPI | Mcl1-Bid inh | Pf gamet viab | Bim-Mcl-1
O=c1nc(-c2ccccc2)cc(C(F)(F)F)[nH]1 | -0.2 | 20.4 | 2.1 | 31.5 | . | -6.0
CCc1cc2c(N=Nc3c(O)[nH]c4ccccc34)ncnc2s1 | 1.9 | 3.9 | 14.9 | 9.6 | . | 0.0
CCC(/C=C1\Oc2ccc(OC)cc2N1C)=C\c1sc2ccccc2[n+]1CCCS(=O)(=O)[O-] | . | . | . | . | 4.8 | .
Cc1[nH]c2ccccc2c1/C=C/c1nc2ccccc2c(=O)[nH]1 | 23.3 | 82.0* | 74.5* | 63.7* | -7.9 | .
CNC(=O)COC(=O)c1cc(-c2ccco2)nc2ccccc12 | 2.0 | 61.5 | 75.8* | 0.5 | 5.3 | .
O=C(NC(=S)Nc1nc2c(s1)CCCC2)c1ccc(C(=O)c2ccccc2)cc1 | 3.6 | -15.5 | -2.2 | -20.2 | . | -1.0
CCCCc1[nH]nc2c1C1(C(=O)N(CC)c3ccccc31)C(C#N)=C(N)O2 (centres undefined) | -3.4 | -10.0 | 105.9* | 0.2 | . | -2.0
CN(C)S(=O)(=O)c1c(Cl)cccc1Cl | 3.2 | 81.0* | 10.1 | -2.8 | . | 0.0
CC1=C(C(=O)Nc2ccccc2C)C(c2cccs2)NC(=S)N1 (centres undefined) | 6.0 | -29.2 | 3.9 | -76.5 | . | -5.0
C=CCn1c(N)c(C(=O)NCC2CCCO2)c2nc3ccccc3nc21 (centres undefined) | 54.7* | -7.5 | 12.8 | 5.0 | . | 0.0
O=C(CCc1ccc(Oc2cc([N+](=O)[O-])cc([N+](=O)[O-])c2)cc1)Nc1cccc(Cl)c1 | 4.4 | -10.2 | 14.4 | 0.9 | . | 0.0
Cc1cccnc1Nc1nc(-c2ccc(O)c(O)c2)cs1 | 0.8 | 2.1 | 68.8* | -9.9 | -20.1 | -9.0
Cc1ccc(-c2nc3cnccn3c2Nc2ccccc2)o1 | 3.9 | 9.7 | 43.8 | -19.7 | . | -2.0
O=C(CNc1ccc2ccccc2c1)N/N=C/c1ccc([N+](=O)[O-])o1 | 2.4 | 36.9 | 70.5* | 64.6* | . | 0.0
CCOC(=O)c1c(C)oc2c1c(C=NCCO)c(O)c1ccccc12 | 15.9 | -13.9 | 10.1 | -65.4 | . | 0.0
COc1ccccc1NC(=O)CSCc1nc2ccccc2[nH]1 | 1.5 | 3.6 | 13.4 | 51.6* | 1.1 | -4.0
CN(C)C(=O)NC1C=CS(=O)(=O)C1 (centres undefined) | 1.1 | -4.4 | 30.1 | -6.8 | . | -3.0
Cc1cc(C)c(C)c(S(=O)(=O)ON2C(=O)c3ccccc3C2=O)c1C | 2.9 | 33.9 | 48.2 | -34.4 | -10.4 | -2.0
CCCCOc1ccccc1NC(=O)CC1SC(=NCC)N(CC)C1=O (centres undefined) | 1.4 | 76.0* | -3.3 | -26.7 | . | -3.0
CN(C)c1ccc(/C=C2\SC(=O)N(CC(O)Cn3c4ccccc4c4ccccc43)C2=O)cc1 (centres undefined) | -0.1 | 17.4 | -1.8 | -8.2 | 8.6 | 6.0
CCOc1ccc2cc(C3CC(c4ccco4)=NN3S(C)(=O)=O)c(Cl)nc2c1 (centres undefined) | -177.9 | 2.4 | -6.4 | -0.7 | 22.2 | .
O=C(O)CSc1cc(C(=O)c2ccccc2O)cn2c(=O)c3c4c(sc3nc12)CCCC4 | 3.1 | 75.0* | 79.6* | 50.5* | 5.6 | .
Cc1ccc(CNC(=O)CCS(=O)(=O)c2ccc(Br)cc2)cc1 | 23.7 | 95.5* | 5.2 | -90.4 | 10.9 | -1.0
Cc1cc(=O)oc2c(CN(CC(C)C)CC(C)C)c(O)ccc12 | 63.3* | 1.9 | -5.6 | -30.6 | -42.8 | -5.0
COc1cccc(/C=C2/SC(=O)N(C)C2=O)c1OCc1ccc(C(=O)O)cc1 | 1.3 | -7.5 | 3.1 | -19.4 | 7.3 | 67.0*
Cc1ccc(S(=O)(=O)N2CCN(c3ncnc4c3cnn4-c3ccccc3)CC2)cc1 | -1.9 | . | 11.9 | -22.1 | . | -1.0
O=C(NCC1COc2ccccc2O1)C1CCN(S(=O)(=O)c2cccc3nsnc23)CC1 (centres undefined) | 0.3 | 84.7* | 13.6 | -6.2 | -36.0 | -2.0

Source: PubChem BioAssay (several laboratories)
